Assay outcomes as filed in PubChem BioAssay.
Hits are enriched below; roughly 0.87% of the tested compounds scored in any of these assays.
IDE cell activ: IDE (human) activation, cell-based | P14735 | 340,000 tested, 0.073% active | HEK cells, FAbeta-B cleavage, fluorescence polarization; 0% vehicle, 100% cell-free pure enzyme wells | activation, % at 5.96 µM;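 active = activation above the mean of all tested compounds plus 3 SD, set per screening campaign, cut at about 17% in these data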
TLR9-MyD88 block: TLR9-MyD88 interaction inhibition | Q9NR96+Q99836 | CHO BLA complementation TLR9-MyD88, CCF4 FRET ratio | inhibition, % at 4.98 µM | 340,000 tested, 0.21% active;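 active = inhibition above the mean over all tested compounds plus 3 SD, cut at about 21% in these data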;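 note: 0% = DMSO only wells and 100% = clavulanate BLA inhibitor control wells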
TLR4 MyD88 comp: TLR4-MyD88 interaction inhibition in cells; AID 861; HeLa CL3-4 TLR4/MyD88 BLA complementation, FRET ratio; inhibition, % at 8.4 µM; O00206+Q99836; 200,000 tested, 0.18% active; in the data active = inhibition above about 25%;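 note: 0% = vehicle and 100% = reference inhibitor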
IDE inh: inhibitors of human insulin-degrading enzyme in cells. 320,000 tested, 0.41% active. HEK cells, FAbetaB cleavage, fluorescence polarization. inhibition, % at 5.59 µM. P14735;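 active = percent inhibition above the average of all tested compounds plus 3 SD, set per screening campaign, cut at about 16% in these data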;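 note: IDE supplied by intact live HEK cells; FP after avidin binding of uncleaved biotin substrate so inhibition keeps polarization high; 0% = DMSO wells and 100% = 60 µM reference IDE inhibitor Ii1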
NOD2 RIPK2 PPI: inhibitors of human NOD2-RIPK2 interaction; inhibition, % at 4.98 µM; O43353; 360,000 tested, 0.38% active; CHO BLA complementation NOD2-RIPK2, CCF4 ratio; AID 624267; in the data active = inhibition above about 21%;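 note: 0% = vehicle only and 100% = reference blocker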
Target sequence (O43353 whole entry, looked up): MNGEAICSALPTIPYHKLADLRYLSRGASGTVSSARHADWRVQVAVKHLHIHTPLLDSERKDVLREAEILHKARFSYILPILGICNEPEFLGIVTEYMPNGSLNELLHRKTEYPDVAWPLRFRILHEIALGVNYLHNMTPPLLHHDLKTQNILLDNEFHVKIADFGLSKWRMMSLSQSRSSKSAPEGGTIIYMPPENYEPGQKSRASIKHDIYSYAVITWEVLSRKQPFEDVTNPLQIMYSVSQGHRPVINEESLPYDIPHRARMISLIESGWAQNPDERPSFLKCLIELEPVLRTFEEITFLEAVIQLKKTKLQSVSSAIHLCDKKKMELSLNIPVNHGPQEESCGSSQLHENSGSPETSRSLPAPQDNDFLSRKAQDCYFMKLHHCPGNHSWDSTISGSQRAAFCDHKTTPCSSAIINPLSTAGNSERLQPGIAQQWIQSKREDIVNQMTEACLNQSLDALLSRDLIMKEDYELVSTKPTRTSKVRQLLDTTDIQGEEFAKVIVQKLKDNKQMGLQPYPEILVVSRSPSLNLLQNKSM
NOD2 RIPK2 conf: NOD2-RIPK2 interaction inhibition confirmed. CHO cells, NOD2-RIPK2 BLA complementation, CCF4 FRET. AID 624370. 1,200 tested, 70% active. inhibition, % at 4.98 µM. shares compounds with NOD2 RIPK2 PPI;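 active = mean inhibition across replicates above a set limit taken from the earlier primary screen, cut at about 21% in these data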;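 note: 0% = DMSO-only wells and the high end = clavulanate BLA-blocked wells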
NOD2 BLA counter: NOD2-RIPK2 counterscreen BLA reporter activity | inhibition, % at 4.98 µM | shares compounds with NOD2 RIPK2 PPI | CHO BLA reporter, CCF4 FRET ratio | 1,200 tested, 57% active | AID 624371;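 active = mean inhibition above the low-control mean inhibition plus three low-control SD, cut at about 11% in these data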;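 note: 0% = DMSO only wells and 100% = clavulanate high control wells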
An asterisk follows results filed as active.

How did O=[N+]([O-])c1cc(Br)c(Nc2ccccc2)c([N+](=O)[O-])c1 do in these assays?
IDE cell activ: 4; TLR9-MyD88 block: 9; IDE inh: 0; NOD2 RIPK2 PPI: 41*; NOD2 RIPK2 conf: 58*; NOD2 BLA counter: -8

What do the screens show for `Cc1ccc(S(=O)(=O)Oc2ccccc2/C=N/N=C(N)N)cc1`?
IDE cell activ: -1; TLR9-MyD88 block: -4; TLR4 MyD88 comp: -2; IDE inh: -3; NOD2 RIPK2 PPI: -6

How did CC1(C)Cc2c(sc3nc(-c4cc5ccccc5o4)n(N)c(=O)c23)CO1 do in these assays?
IDE cell activ: 2; TLR9-MyD88 block: 2; TLR4 MyD88 comp: -13; IDE inh: 1; NOD2 RIPK2 PPI: 23*; NOD2 RIPK2 conf: -1; NOD2 BLA counter: -4

What do the screens show for `COc1ccc(C(=O)NNC(=O)c2cc3ccccc3cc2O)cc1`?
IDE cell activ: -1; TLR9-MyD88 block: 10; IDE inh: -2; NOD2 RIPK2 PPI: 31*; NOD2 RIPK2 conf: 5; NOD2 BLA counter: 8

How did Cn1cccc1C1C=C(c2ccc(C(C)(C)C)cc2)Nc2ncnn21 (configuration not stated) do in these assays?
IDE cell activ: -5; TLR9-MyD88 block: 1; IDE inh: 1; NOD2 RIPK2 PPI: 3

How did Cc1ccc(S(=O)(=O)Nc2ccc3c(c2)n(C)c(=O)n3C)c(C)c1 do in these assays?
IDE cell activ: 10; TLR9-MyD88 block: 7; TLR4 MyD88 comp: 8; IDE inh: 5; NOD2 RIPK2 PPI: 0

What do the screens show for `CCCCCCCCN1C(=O)[C@H](CC(=O)NCCc2ccccc2OC)C[C@@]2(C(=O)OCC)CCCC=C12`?
NOD2 RIPK2 PPI: -9

Results for CCOc1ccc(S(=O)(=O)N2CCCC(C(=O)NCc3ccccn3)C2)cc1Cl (configuration not stated) ?
IDE cell activ: 3; TLR9-MyD88 block: -1; IDE inh: 0; NOD2 RIPK2 PPI: 7

How did Cc1cccc(C)c1N1C(=O)c2ccccc2NC(=O)C1C(=O)Nc1ccc2c(c1)OCCO2 (configuration not stated) do in these assays?
NOD2 RIPK2 PPI: -4

How did CCN(CC)CCN(Cc1cc2ccc(C)cc2[nH]c1=O)C(=O)Nc1ccc(Cl)cc1 do in these assays?
IDE cell activ: 6; TLR9-MyD88 block: -1; TLR4 MyD88 comp: -4; IDE inh: 1; NOD2 RIPK2 PPI: 4

What do the screens show for `CCOC(=O)C1CCCN(S(=O)(=O)c2ccc3c4c(cccc24)C(=O)N3CC)C1` (configuration not stated)?
IDE cell activ: 1; TLR9-MyD88 block: 6; IDE inh: -2; NOD2 RIPK2 PPI: 27*; NOD2 RIPK2 conf: 25*; NOD2 BLA counter: 25*

How did O=C(NC1CCCCC1)C(c1cccc2ccccc12)n1c(=O)c(-c2cc3ccccc3[nH]2)nc2ccccc21 (configuration not stated) do in these assays?
NOD2 RIPK2 PPI: 38*; NOD2 RIPK2 conf: 34*; NOD2 BLA counter: 62*

Results for Cc1cccc(NC(=O)CNC(=O)c2ccc3c(c2)OCO3)n1 ?
IDE cell activ: -2; TLR9-MyD88 block: -1; IDE inh: 1; NOD2 RIPK2 PPI: 38*; NOD2 RIPK2 conf: -6; NOD2 BLA counter: 2

What do the screens show for `Cc1cccc(NS(=O)(=O)c2ccc(-c3cnc(C4CC4)o3)cc2)c1C`?
IDE cell activ: 6; TLR9-MyD88 block: 2; IDE inh: 12; NOD2 RIPK2 PPI: 26*; NOD2 RIPK2 conf: 14; NOD2 BLA counter: -1

How did Cc1ccccc1NC(=S)NCc1ccc2c(c1)OCO2 do in these assays?
IDE cell activ: 1; TLR9-MyD88 block: 8; TLR4 MyD88 comp: 10; IDE inh: 1; NOD2 RIPK2 PPI: 39*; NOD2 RIPK2 conf: -2; NOD2 BLA counter: -3

Results for Cc1cc(NC(=O)COC(=O)C2CC2)ccc1Br ?
IDE cell activ: 3; TLR9-MyD88 block: 1; IDE inh: 3; NOD2 RIPK2 PPI: -12

Results for Cc1ccccc1C1=C/C(=C(\SS/C(C(=O)c2ccc(OCC(=O)O)c(Cl)c2Cl)=C2\C=C(c3ccccc3C)SS2)C(=O)c2ccc(OCC(=O)O)c(Cl)c2Cl)SS1 ?
IDE cell activ: 5; TLR9-MyD88 block: -5; NOD2 RIPK2 PPI: -3

How did NC(CCc1ccccc1)c1csc(Nc2nncc3ccccc23)n1 (configuration not stated) do in these assays?
NOD2 RIPK2 PPI: 24*; NOD2 RIPK2 conf: 8; NOD2 BLA counter: 8

Results for COc1ccc(CCC(=O)N2CCN(S(=O)(=O)c3ccc(OC)c([N+](=O)[O-])c3)CC2)cc1 ?
TLR9-MyD88 block: -6; NOD2 RIPK2 PPI: -1

Results for OC[C@@H](O)C(O)[C@@H](O)CO (some centres not stated) ?
NOD2 RIPK2 PPI: -7

How did CCOC(=O)[C@]12CCC=C1N(Cc1ccc3c(c1)OCO3)C(=O)[C@H](CC(=O)N1CCOCC1)C2 do in these assays?
NOD2 RIPK2 PPI: 10

Results for Nc1nc2ncccn2c1-c1ccc(F)c(F)c1 ?
NOD2 RIPK2 PPI: 28*; NOD2 RIPK2 conf: 19; NOD2 BLA counter: 20*

Results for O=S(=O)(c1cccc(Br)c1)N1CCN(c2ccnc3cc(Cl)ccc23)CC1 ?
IDE cell activ: -19; TLR9-MyD88 block: 0; IDE inh: 14; NOD2 RIPK2 PPI: -3

How did COc1ccccc1N1C(=O)CC(N2CCN(c3ccc([N+](=O)[O-])cc3)CC2)C1=O (configuration not stated) do in these assays?
IDE cell activ: 0; TLR9-MyD88 block: -4; IDE inh: 2; NOD2 RIPK2 PPI: 22*; NOD2 RIPK2 conf: 1; NOD2 BLA counter: -3

Results for Cc1ccc(S(=O)(=O)Nc2c(C)n(C)n(-c3ccccc3)c2=O)cc1C(=O)OCC(=O)N1CCCC(C)C1 (configuration not stated) ?
IDE cell activ: 3; TLR9-MyD88 block: -10; TLR4 MyD88 comp: 1; IDE inh: -4; NOD2 RIPK2 PPI: 7

What do the screens show for `CN1CCN(C(=O)C[C@H]2CC[C@H]3[C@@H](COC[C@@H](O)CN3Cc3cccc(F)c3)O2)CC1`?
NOD2 RIPK2 PPI: -14

What do the screens show for `Cc1occc1C(=O)N/N=C/C=C/c1ccc(N(C)C)cc1`?
IDE cell activ: -8; TLR9-MyD88 block: 11; IDE inh: -2; NOD2 RIPK2 PPI: 27*; NOD2 RIPK2 conf: 37*; NOD2 BLA counter: 37*

How did COc1cccc(C2=CC(c3ccccc3)n3nnnc3N2)c1 (configuration not stated) do in these assays?
IDE cell activ: -1; TLR9-MyD88 block: 8; TLR4 MyD88 comp: 0; IDE inh: -1; NOD2 RIPK2 PPI: 4

How did CCc1ccc2c(c1)/C(=C/C(=O)c1cccs1)C(=O)N2 do in these assays?
IDE cell activ: -5; TLR9-MyD88 block: 11; TLR4 MyD88 comp: 17; IDE inh: 7; NOD2 RIPK2 PPI: 47*; NOD2 RIPK2 conf: 42*; NOD2 BLA counter: 2
